Assay outcomes (PubChem BioAssay)
Only some compounds are listed: those with a hit (about 3.9% of all), similar ones and a draw of the others.
D1 PAM – human D1 dopamine receptor positive modulation; potentiation, % at 10 µM; P21728; 360,000 compounds, 0.036% hits; HEK293 TREx D1 cells, calcium flux, dopamine EC20 potentiation; in the data active = potentiation above about 30%
USP2a inh – blocks human ubiquitin-specific protease USP2a. USP2 core, Ub-CHOP2 coupled fluorogenic reporter, 485/531. Potency, µM (titrated, usually from 38.3 µM), usual class: inhibitors. O75604. 330,000 compounds, 0.01% hits
Target sequence (O75604 whole entry, looked up): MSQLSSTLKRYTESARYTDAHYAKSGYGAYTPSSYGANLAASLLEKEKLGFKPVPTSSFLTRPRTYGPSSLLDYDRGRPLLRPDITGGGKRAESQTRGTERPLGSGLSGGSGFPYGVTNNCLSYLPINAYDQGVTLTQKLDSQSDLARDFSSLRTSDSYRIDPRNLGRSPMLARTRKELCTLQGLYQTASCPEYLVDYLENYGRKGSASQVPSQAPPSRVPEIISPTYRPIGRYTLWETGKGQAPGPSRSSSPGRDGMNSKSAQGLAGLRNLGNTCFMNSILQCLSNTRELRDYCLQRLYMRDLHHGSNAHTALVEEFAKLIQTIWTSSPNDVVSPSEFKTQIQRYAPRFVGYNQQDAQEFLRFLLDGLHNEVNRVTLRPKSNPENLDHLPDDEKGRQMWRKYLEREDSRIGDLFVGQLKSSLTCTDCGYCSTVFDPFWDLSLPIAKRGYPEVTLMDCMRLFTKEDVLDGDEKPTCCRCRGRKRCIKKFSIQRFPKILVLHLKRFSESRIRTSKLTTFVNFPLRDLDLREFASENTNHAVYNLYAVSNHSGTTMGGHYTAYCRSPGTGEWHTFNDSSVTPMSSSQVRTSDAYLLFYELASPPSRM
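Cell-free coupled assay: 10nM USP2 core preincubated 30min RT with compound in Tris-HCl pH 8.0/CaCl2/CHAPS buffer, then 25nM Ub-CHOP2 and 25nM reporter substrate; fluorescence (Ex 485/Em 531) read after 60min RT, normalized to NEM inhibition, concentration-response curves fitted.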
Eya2 inh – blocks the phosphatase activity of human Eya2. O00167. recombinant Eya2, OMFP fluorescence dephosphorylation (OMFP is methylfluorescein phosphate). Potency, µM (series often up to 76.9 µM), hits mostly inhibitors. 330,000 compounds, 0.006% hits. AID 488837
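Eya2 protein (added as 0.2 uM solution) was preincubated with compound for 10 min at ambient temperature in 50 mM HEPES pH 7.5, 50 mM NaCl, 5 uM MgCl2, 0.05% BSA, 1 mM DTT. OMFP (added at 50 uM) then reacted 10 min; fluorescence read at 485/525 nm.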
D1 antag – blocks dopamine activation of the human D1 receptor; P21728; HEK293 TREx D1 cells, calcium flux, dopamine EC80; stronger effect = lower value; activity change, negative = inhibition, % at 10 µM; 360,000 compounds, 3.2% hits; AID 504652; in the data active = activity change below about -30%
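Calcium flux readout: force-coupled, inducible Hek293 Trex D1 line, cells induced overnight at 30 C with tetracycline, dye-loaded 30–90 min at RT. Antagonism scored against EC80 dopamine challenge given 180 s after compound.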
D1 ag – agonists of human D1 dopamine receptor | P21728 | HEK293 T-REx D1 cells, calcium flux, agonist mode | activation, % at 2 µM | 360,000 compounds, 1% hits | AID 504660; in the data active = activation above about 30%
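Tetracycline-induced HEK293 TREx D1 cells, force-coupled to calcium signalling, were dye-loaded with a no-wash calcium kit. Compound was pin-added after a 10 s baseline. Fluorescence was read kinetically at 1 cycle/s for 180 s, with calcium rises flagged as agonism.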
GALK inhibitor – blocks human galactokinase activity; P51570; Purified GALK, Kinase-Glo residual ATP luminescence; Potency, µM (doses to about 57.5 µM), hits mostly inhibitors; 270,000 compounds, 0.007% hits
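Luminescence from leftover ATP (Ultra-Glo luciferase/luciferin) served as read-out after a 1 h room-temperature reaction of 5 nM GALK with 35 uM ATP and 100 uM galactose.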
Each line names hits and unclear results; the compound was inactive in the other large screens. Unless noted, calls follow the shape of the dose curve; as a rule, active = well fitted inhibition curve with a large enough effect; inconclusive = small, poorly fitted or top-dose-only effect, or effect the other way; inactive = flat fitted curve, though single readings scatter.

Cc1cccc(NC(=O)Cn2ncc3c4ccccc4n(Cc4ccccc4)c3c2=O)c1C	none (no result: USP2a inh, Eya2 inh, GALK inhibitor)
CCC(=O)c1ccc2ncccc2c1	D1 antag -30
CC1CN(C(=O)CCC(=O)NCc2ccc(Cl)cc2)c2ccccc2O1 (configuration not stated)	D1 antag -83.1 (no result: GALK inhibitor)
CCOc1ccc2ccccc2c1/C=N/n1cncn1	D1 antag -47
S=C(NCCN1CCOCC1)N/N=C/c1c2ccccc2cc2ccccc12	D1 ag 32
O=C(Nc1ccnn1C1CCN(Cc2cc3ccccc3[nH]2)CC1)C1CCOC1 (configuration not stated)	D1 antag -31.7
COc1ccc(Oc2c(-c3ccc(O)cc3O)n[nH]c2C)cc1	none
Cc1csc2nc(-c3cccc(NC(=O)c4ccc(S(N)(=O)=O)cc4)c3)cn12	none (no result: USP2a inh, Eya2 inh, GALK inhibitor)
CCOc1cccc(C2c3c(oc4ccc(F)cc4c3=O)C(=O)N2CCc2ccc(OC)cc2)c1 (configuration not stated)	D1 antag -30 (no result: USP2a inh, Eya2 inh, GALK inhibitor)
CS(=O)(=O)N1CCC(C(=O)NCc2ccc3c(c2)OCO3)CC1	D1 antag -34.8
Cc1ccc2nc(Nc3ccc(C)c(F)c3)c3nncn3c2c1	none (no result: USP2a inh, Eya2 inh, GALK inhibitor)
CCCNCC(O)COc1ccccc1C(=O)CCc1ccccc1 (configuration not stated)	D1 antag -51.9 (no result: D1 PAM, D1 ag)
CCS(=O)(=O)c1ncc(Cl)c(C(=O)Nc2ccc(S(=O)(=O)N3CCCC(C)C3)cc2)n1 (configuration not stated)	D1 antag -36
Cn1c(=O)c2cc(S(=O)(=O)NC(Cc3ccccc3)C(=O)NCC3CCCO3)ccc2n(C)c1=O (configuration not stated)	D1 antag -39
CN(C)/C=C/C(=O)c1cccc(Cl)c1	none
CSc1nnc(-c2ccccc2N=Cc2c(C)[nH]n(-c3ccccc3)c2=O)c(=O)[nH]1	D1 antag -33.0
Clc1cccc(CNc2nnnn2-c2ccccc2)c1	D1 antag -46, D1 ag 37
O=C(COc1ccc([N+](=O)[O-])cc1)NC(=O)NC1CCS(=O)(=O)C1 (configuration not stated)	D1 antag -45 (no result: GALK inhibitor)
CCOC(=O)Cc1csc(NC(=O)c2ccc(Cl)s2)n1	none
CCN1C(=NCCN2CCOCC2)N[C@@H](CCc2ccccc2)C(C(=O)OC)=C1C	none (no result: GALK inhibitor)
COc1ccccc1C(=O)NCCC(=O)NCCC12CC3CC(CC(C3)C1)C2	D1 antag -31
N#Cc1c[nH]n2c(NC3CCCC3)c(-c3cccc(Br)c3)nc12	none (no result: USP2a inh, Eya2 inh, GALK inhibitor)
CCOC(=O)C1=C(C)NC(=O)NC1c1ccc([N+](=O)[O-])o1 (configuration not stated)	none
CN(C)c1ccc(/C=C2\C(=N)N3C(=NC2=O)Sc2cc(S(C)(=O)=O)ccc23)cc1	D1 ag 78.2 (no result: GALK inhibitor)
COc1cccc2c1OCC(CN1CCN(CCC(C)C)C(CCO)C1)=C2 (configuration not stated)	D1 antag -30
O=C(Cn1c(=O)n(Cc2ccco2)c(=O)c2sc3ccccc3c21)Nc1ccccc1C(F)(F)F	none (no result: USP2a inh, Eya2 inh, GALK inhibitor)
OCCC1CN(Cc2ccncc2)CCN1C1CCCC1 (configuration not stated)	D1 antag -36
CC(=O)Nc1ccc(NC(=O)C(C)OC(=O)c2ccc(N(C)C)cc2)cc1 (configuration not stated)	none (no result: D1 PAM)
COc1ccc(Nc2nc(-c3ccc(OC)cc3)cs2)cc1	none
CCOc1cccc(Oc2ncccc2C(=O)/C(C#N)=C/N(C)C)c1	D1 antag -38
Cc1cccc(N2C(=O)N3[C@H](c4ccc(F)cc4)[C@@H]4C(=O)N(C5CCCCC5)C(=O)[C@@H]4[C@]3(Cc3ccc(Cl)cc3)C2=O)c1	none (no result: GALK inhibitor)
COC(=O)c1c(-c2cccs2)csc1NC(=O)c1ccc(C(C)C)cc1	none (no result: USP2a inh, Eya2 inh, GALK inhibitor)
COC(=O)c1ccc(N2CCN(CC(=O)c3ccc(-c4ccccc4)cc3)CC2)c([N+](=O)[O-])c1	D1 antag -34 (no result: GALK inhibitor)
CC(C)c1ccc(NC(=O)C2CCCN2S(=O)(=O)c2ccccc2F)cc1 (configuration not stated)	D1 antag -34 (no result: GALK inhibitor)
Cc1onc(-c2ccccc2)c1C(=O)NC(=S)NNC(=O)c1ccc(O)cc1O	none
CN(Cc1cccs1)C(=O)c1cc(S(=O)(=O)N2CCOCC2)ccc1N1CCCC1	D1 antag -31 (no result: GALK inhibitor)
Cc1ccc(NC(=O)Cn2c(=O)oc3cc(S(=O)(=O)N4CCCCC4)ccc32)c(Cl)c1	none (no result: USP2a inh, Eya2 inh, GALK inhibitor)
NC(=NCc1ccco1)NC(=O)c1ccccc1	none
O=C(CCS(=O)(=O)c1ccccc1)N(Cc1cccnc1)c1nc2c(Cl)cccc2s1	none (no result: USP2a inh, Eya2 inh, GALK inhibitor)
CCCCCN1C=CC=C/C1=C\C=C(C#N)C#N	USP2a inh inconclusive, Eya2 inh inconclusive, D1 ag 71
COc1ccc(CN2CCN(c3ccccc3OC)CC2)c(OC)c1	D1 antag -46
CN(Cc1ccccc1)CC1CCCN(CCc2ccccc2F)C1 (configuration not stated)	none
Cc1csc(CNc2ncnc3ccc(-c4ccccc4Cl)cc23)c1	none (no result: GALK inhibitor)
N#Cc1nc(Nc2ccc(-c3ccccc3)cc2)nc(NC2CCCC2)n1	none (no result: USP2a inh, Eya2 inh, GALK inhibitor)
CCc1ccc(C2c3c(oc4ccc(F)cc4c3=O)C(=O)N2c2nc(C)c(C(=O)OC)s2)cc1 (configuration not stated)	D1 antag -69 (no result: USP2a inh, Eya2 inh, GALK inhibitor)
Cc1cccc(NC(=O)c2cc(S(=O)(=O)NCc3ccc4c(c3)OCO4)ccc2F)c1C	none (no result: USP2a inh, Eya2 inh, GALK inhibitor)
N#Cc1ccc(C[C@@H](NS(=O)(=O)c2ccc(C(=O)O)cc2)C(=O)O)cc1	D1 antag -35 (no result: GALK inhibitor)
COc1cc(-c2nc(Cn3nnc(C(=O)Nc4ccccc4)c3C)c(C)o2)cc(OC)c1OC	none (no result: USP2a inh, Eya2 inh, GALK inhibitor)
COc1ccc(OC)c(/C=C2\N=C(c3ccccc3)OC2=O)c1	D1 ag 74.0
C=CCN1CC(C(=O)N2CCC(Cc3ccc(Cl)cc3)(C(=O)OCC)CC2)CC1=O (configuration not stated)	D1 antag -32
Cc1cccc(C)c1NC(=O)NCCCN1CCN(c2ccccc2)CC1	D1 antag -36
